Experimental data reported in PubChem BioAssay AID651610 (Broad Institute, 2012).
The whole screen tested about 360,000 compounds, of which about 3,900 (1.1%) were called active. The sample as a whole holds a higher share of actives than the screen did. Unmarked numbers belong to inactive results.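 How the source made its calls: active means mean replicate inhibition score of at least 50 and every replicate individually at or above 50; inconclusive means only one of the two criteria met; inactive means mean below 50 and not all replicates reaching 50.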

Assay: blockers of JRFL envelope-mediated fusion – HeLa-JRFL effector, CEM21 target cells, luciferase, primary screen (AID 651610);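 further: 0% = plate neutral controls and 100% = maraviroc near 300 nM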
Conditions: HeLa-JRFL Env/CEM21 cell fusion, stronger effect = higher value; at 16.7 µM unless noted

SMILES | inhibition
COc1ccc(-c2cn[nH]c2-c2ccc(OC)cc2)cc1 | 60.2% [at 12.3 µM] (active)
CCN(CC)CCN(C(=O)c1cc(Cl)sc1Cl)c1nc2cc3c(cc2s1)OCO3 | 71.9% [at 12.3 µM] (active)
C[C@@H]1CN([C@H](C)CO)C(=O)c2cc(C3=CCCC3)cnc2O[C@@H]1CN(C)C(=O)Nc1ccc(F)cc1 | 4.49%
CCCN1C[C@@H](C)[C@@H](OC)CN(C)C(=O)c2ccc(NC(=O)Nc3cccc(F)c3)cc2OC[C@@H]1C | -6.04%
CO[C@@H]1CN(C)C(=O)c2cc(NS(=O)(=O)c3cccc(Cl)c3)ccc2OC[C@@H](C)NC[C@@H]1C | 0.008%
COc1cccc(CNCCc2c[nH]c3ccccc23)c1OCc1ccccc1F | 79.1% [at 12.3 µM] (active)
C[C@@H]1CCCCO[C@@H](CN(C)Cc2ccncc2)[C@H](C)CN([C@H](C)CO)C(=O)c2cc(NC(=O)NC3CCCCC3)ccc2O1 | 10.4%
O=C(O)C1CCN(C(=O)c2cc(F)cc3c2OCOC3)CC1 | -1.42% [at 12.3 µM]
CN(C)C(=O)c1cccc(-c2ccc3n(c2=O)C[C@H]2N[C@@H]3[C@@H](C(=O)NC3CCC3)[C@@H]2CO)c1 | 4.81%
CCCCNc1cccc2c1S(=O)(=O)N[C@@H](C)CO2 | -0.896% [at 12.3 µM]
C[C@@H]1CN([C@@H](C)CO)C(=O)Cc2cc(NC(=O)C3CCCCC3)ccc2O[C@@H]1CN(C)Cc1ccncc1 | 6.59%
C[C@@H]1CN([C@H](C)CO)C(=O)c2cccc(NC(=O)Nc3cccc4ccccc34)c2O[C@@H]1CN(C)C(=O)Nc1cccc2ccccc12 | -85%
Cc1ccc(-n2c(N)c(C(=O)N3CCOCC3)sc2=S)c(C)c1 | 24.4% [at 12.3 µM]
O=C(CC1C(=O)NCCN1Cc1ccc(-c2ccccc2)cc1)NCc1ccncc1 (stereo not drawn) | -0.899% [at 12.3 µM]
COc1cccc(S(=O)(=O)Nc2ccc3c(c2)[C@@H]2C[C@H](CC(=O)NC4CCCCC4)O[C@H](CO)[C@@H]2O3)c1 | -12.8%
CCOc1ccc(NC(=O)CC2C(=O)N(c3ccccc3)C(=O)N2CCOC)cc1 (stereo not drawn) | -3.16% [at 12.3 µM]
COC(=O)C1(C(=O)OC)C[C@H](c2ccccc2)N(Cc2ccccc2OC)[C@@H]1c1ccccc1 | 84.1% [at 12.3 µM] (active)
CCc1cnc(N2[C@H](C#N)[C@H](c3ccc(C4=CCCC4)cc3)[C@@H]2CO)s1 | 1.6%
CN(C(=O)CN1C(=O)/C(=C/c2ccc(Cl)cc2)SC1=S)C1CCS(=O)(=O)C1 (stereo not drawn) | 55.1% [at 12.3 µM] (active)
CC(=O)Nc1ccc(S(=O)(=O)N2CCN(C3CCCCCCC3)CC2)cc1 | -36.4% [at 12.3 µM]
CCOC(=O)C1=C(CCc2ccccc2)NC(=O)NC1c1ccc2ccccc2c1 (stereo not drawn) | 6.29% [at 12.3 µM]

SMILES | inhibition
C[C@H]1CN([C@@H](C)CO)S(=O)(=O)c2ccc(C3=CCCC3)cc2O[C@@H]1CN(C)Cc1ccccc1 | 18.3%
Cc1ccc(-n2c(O)c(C=Nc3ccc(S(=O)(=O)Nc4ncccn4)cc3)c3ccccc3c2=O)cc1C | 65% [at 12.3 µM] (active)
CN1CCN(CCCCOc2ccccc2-c2ccccc2)CC1 | 6.99% [at 12.3 µM]
Cc1ccc(S(=O)(=O)N[C@H]2CC[C@@H](CC(=O)NCc3ccc(Cl)c(Cl)c3)O[C@H]2CO)cc1 | 16.7%
COc1cc(/C=C(/NC(=O)c2ccc(Cl)cc2Cl)C(=O)O)cc(OC)c1OC | 4.88% [at 12.3 µM]
O=C(NC(c1ccc(Cl)cc1)c1cnccn1)C1CCN(Cc2ccc(Cl)cc2)CC1 (stereo not drawn) | 16.4% [at 12.3 µM]
C/C=C/c1cnc2c(c1)C(=O)N([C@@H](C)CO)C[C@@H](C)[C@H](CN(C)C(=O)c1cnccn1)O2 | 4.56%
COc1ccc(Cl)cc1NC(=O)CN(C)C(=O)CCCc1c[nH]c2ccccc12 | 75.6% [at 12.3 µM] (active)
O=C(O)C(=Cc1ccc([N+](=O)[O-])cc1)CCc1ccccc1 | -1.24% [at 12.3 µM]
C[C@@H]1CN([C@H](C)CO)S(=O)(=O)c2ccc(-c3ccccc3)cc2O[C@H]1CN(C)C(=O)C1CCC1 | 19.5%
CCCN(C)C[C@@H]1Oc2cc(-c3cccc(C#N)c3)ccc2S(=O)(=O)N([C@@H](C)CO)C[C@@H]1C | 1.91%
Cc1noc(C)c1S(=O)(=O)Nc1ccc2c(c1)CC(=O)N([C@H](C)CO)C[C@H](C)[C@H](CN(C)S(=O)(=O)c1cn(C)cn1)O2 | -15.2%
C[C@H]1CN([C@@H](C)CO)C(=O)c2ccccc2-c2ccccc2CO[C@@H]1CN(C)S(=O)(=O)c1ccc(C(F)(F)F)cc1 | 22.4%
C[C@H](CO)N1C[C@H](C)[C@H](CN(C)S(=O)(=O)c2ccccc2)Oc2c(NC(=O)Nc3ccccc3)cccc2C1=O | -1.17%
O=C(Nc1ccc(N2CCN(C(=O)c3ccccc3)CC2)c(Cl)c1)c1cccnc1 | 86.4% [at 12.3 µM] (active)
CN1CC(c2ccccc2)C2(COc3ccccc3C2=O)C12C(=O)Nc1ccccc12 (stereo not drawn) | 108% [at 12.3 µM] (active)
COc1ccc(C(CNC(=O)c2cccc(NS(=O)(=O)c3ccc(C)c(F)c3)c2)N2CCCC2)cc1 (stereo not drawn) | -23.5% [at 12.3 µM]
NC(c1ccccc1)c1csc(NC(=O)Nc2cccc(C(F)(F)F)c2)n1 (stereo not drawn) | 39.2% [at 12.3 µM]
C[C@@H]1CCCCO[C@@H](CN(C)Cc2ccc(C(F)(F)F)cc2)[C@H](C)CN([C@H](C)CO)C(=O)c2cc(NS(=O)(=O)c3ccc(F)cc3)ccc2O1 | 32.9%
COc1ccc(Cl)cc1NC(=O)CN(C)C(=O)c1cc2ccccc2cc1OC | 26.5% [at 12.3 µM]
COc1ccc(S(=O)(=O)N2CCOCC2)cc1NC(=O)COc1ccccc1 | -4.29% [at 12.3 µM]

SMILES | inhibition
C[C@@H]1CN([C@H](C)CO)C(=O)Cc2cc(NC(=O)c3ccncc3)ccc2O[C@H]1CN(C)Cc1ccc(-c2ccccc2)cc1 | 18.5%
COc1ccc(NC(=O)Nc2ccc3c(c2)C(=O)N([C@@H](C)CO)C[C@H](C)[C@@H](CN(C)S(=O)(=O)c2ccc(Cl)cc2)O3)cc1 | 7.85%
C[C@H](CO)N1C[C@H](C)[C@H](CN(C)C(=O)NC2CCCCC2)Oc2ccc(NC(=O)c3ccncc3)cc2CC1=O | -6.85%
CCOC(=O)c1[nH]c2ccccc2c1N=C(C)N(CC)CC | -0.896% [at 12.3 µM]
Cc1ccccc1-n1cc(CNC(=O)C2CCC(=O)N(C3CC3)C2)cn1 (stereo not drawn) | 5.76% [at 12.3 µM]
CCOC(=O)C(C)Oc1cccc2c(=O)n(CC(=O)N3CCc4ccccc43)ccc12 (stereo not drawn) | -10.8% [at 12.3 µM]
CC1CCN(C(=O)c2ccc3c(c2)NC(=O)CN3)CC1 | 1.27% [at 12.3 µM]
S=C(c1ccc(-c2ccccc2)o1)N1CCCCC1 | -140% [at 12.3 µM]
C[C@@H]1CN([C@H](C)CO)C(=O)c2c(c3ccccc3n2C)-c2ccccc2CO[C@H]1CN(C)C(=O)[C@@H](Cc1ccccc1)N(C)C | -56.3%
Cc1ccc(-c2noc(CSc3nnc(-c4ccncc4)n3-c3ccc(F)cc3)n2)cc1 | 62.8% [at 12.3 µM] (active)
COCc1cn(CC[C@@H]2CC[C@@H](NC(=O)Cc3cccnc3)[C@@H](CO)O2)nn1 | 7.99%
Cc1ccc(F)cc1S(=O)(=O)N[C@@H]1CCN(Cc2ccc(-c3ccccc3)cc2)C1 | -7.12%
C[C@@H]1CN([C@H](C)CO)C(=O)c2cc(NC(=O)Nc3ccccc3)ccc2O[C@@H](C)CCCCO[C@H]1CN(C)Cc1ccc(C(F)(F)F)cc1 | 5.92%
C[C@H]1CN([C@@H](C)CO)C(=O)Cc2cc(NS(=O)(=O)c3ccc(F)cc3)ccc2O[C@H]1CN(C)Cc1ccc(C(F)(F)F)cc1 | -1.59%
FC(F)(F)c1ccc(-n2cn[nH]c2=S)cc1 | 2.89% [at 12.3 µM]
CNc1nccc(-c2ccc(Cl)cc2)c1C#N | 58.1% [at 12.3 µM] (active)
CCSc1nc(-c2ccc(OC)cc2)cc(-c2ccc(OC)cc2)c1C#N | 66% [at 12.3 µM] (active)
CC(C)NC(=O)Nc1ccc2c(c1)C(=O)N([C@H](C)CO)C[C@H](C)[C@@H](CN(C)C(=O)CCCN(C)C)OCCCC[C@@H](C)O2 | 2.66%
COc1ccccc1-c1c(C#N)c(N)nc2c1CCC2 | 24% [at 12.3 µM]
CCN1C[C@@H]2[C@@H]3C(=O)N(Cc4ccccc4)C(=O)[C@@H]3[C@](Cc3ccccc3)(C(=O)OC)N2C1=NC1CCCCC1 | 16.7% [at 12.3 µM]
Cc1ccc(CC2(C)C(=O)Nc3ccc(OC(F)(F)F)cc32)cc1 (stereo not drawn) | 10.5% [at 12.3 µM]
